# AmpC detergent: qHTS Inhibitors of AmpC Beta-Lactamase (assay with detergent); 370,000 compounds, 0.041% hits; AID 485294, 2010; P00811; AmpC hydrolysis of nitrocefin, absorbance 480 nm, 0.01% Triton; Potency, µM (titrated, usually from 114 µM), for the others: at the top dose activity change, negative = inhibition, most hits filed as inhibitors;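 also: 0% = no-compound wells and -100% = no-enzyme wells; nearly all actives have a fitted effect of over 25% in size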
# Target sequence (P00811 whole entry, looked up): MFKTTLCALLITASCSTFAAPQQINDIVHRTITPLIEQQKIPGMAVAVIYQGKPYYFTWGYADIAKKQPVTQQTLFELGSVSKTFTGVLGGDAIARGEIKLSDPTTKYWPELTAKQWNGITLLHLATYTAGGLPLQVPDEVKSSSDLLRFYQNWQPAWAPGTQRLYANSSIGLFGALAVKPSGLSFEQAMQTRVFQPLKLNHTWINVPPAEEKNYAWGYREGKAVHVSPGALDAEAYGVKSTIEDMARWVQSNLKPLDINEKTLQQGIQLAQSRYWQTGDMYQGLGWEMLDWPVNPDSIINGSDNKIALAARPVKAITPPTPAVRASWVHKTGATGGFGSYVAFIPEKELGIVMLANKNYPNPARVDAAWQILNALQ
#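 20 mM phosphate pH 7.0 + 0.01% (detergent screen) or 0.0001% Triton X-100; 5.3 nM AmpC reagent; cpd preinc 15 min RT; nitrocefin (800 uM stock) to start; A480 q20 s × 4 min; Activity was normalised to no-enzyme and no-compound control wells.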
# Sm TGR inh: qHTS Assay for the Inhibitors of Schistosoma Mansoni Peroxiredoxins. 360,000 compounds, 3% hits. Potency, µM (titrated, usually from 114 µM), for inactives: at the highest dose activity change, negative = inhibition, usual class: inhibitors. purified TGR, DTNB reduction, TNB absorbance 405 nm. AID 485364, 2010. Schistosoma mansoni thioredoxin glutathione reductase (TGR), Q962Y6; also: % is scaled to controls: 0 for no effect and ±100 for the full control effect; nearly all actives have a fitted effect of over 60% in size
#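 First, TGR (20 nM dispensed) and NADPH were mixed with compound. Second, a 15 min room-temperature incubation followed. Third, further NADPH and then DTNB were added to start the reaction. Finally, TNB absorbance was monitored kinetically.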
# Pf growth 96h: Primary qHTS for delayed death inhibitors of the malarial parasite plastid, 96 hour incubation. P. falciparum luciferase reporter growth, 96 h. Potency, µM (highest dose often 28.7 µM), for inactives: at the top dose activity change, negative = inhibition, hits mostly inhibitors. 320,000 compounds, 6.9% hits. AID 504834, 2011; also: % is scaled to controls: 0 for no effect and ±100 for the full control effect
#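 Compounds incubated with erythrocytes infected by luciferase-expressing P. falciparum (2% hematocrit, 0.05% parasitemia final) for 96 hours, 37 C in 5% CO2. Growth inhibition scored as decreased luciferase luminescence.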
# SARS PLpro yeast: qHTS of Yeast-based Assay for SARS-CoV PLP. S. cerevisiae expressing SARS-CoV PLpro, growth rescue. Potency, µM (top dose mostly 32.9 µM), for inactives: at the highest dose activity, positive = growth rescue, usual class: activators. 330,000 compounds, 0.19% hits. AID 485353, 2010; calls by dose curve; also: 0% is about no effect; nearly all actives have a fitted effect of over 55% in size
# AmpC inh no detg: qHTS Inhibitors of AmpC Beta-Lactamase (assay without detergent); Potency, µM (doses to about 57.1 µM), for inactives: at the top dose activity change, negative = inhibition, hits mostly inhibitors; AID 485341, 2010; 330,000 compounds, 0.52% hits; AmpC nitrocefin hydrolysis, absorbance 480 nm, 0.0001% Triton; P00811;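 also: plate controls were no compound for no effect and no enzyme for full effect; nearly all actives have a fitted effect of over 20% in size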
#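 AmpC (5.3 nM in the dispensed reagent) in 20 mM phosphate pH 7.0 with 0.01% (detergent screen) or 0.0001% Triton X-100 was preincubated with compounds for 15 min at room temperature. Nitrocefin was then added from an 800 uM solution, and hydrolysis was followed at 480 nm.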
# Pf growth 48h: Primary qHTS for delayed death inhibitors of the malarial parasite plastid, 48 hour incubation. Potency, µM (titrated, usually from 28.7 µM), for inactives: at the highest dose activity change, negative = inhibition, usual class: inhibitors. AID 504832, 2011. 310,000 compounds, 5.9% hits. P. falciparum luciferase growth in erythrocytes, 48 h; also: % is scaled to controls: 0 for no effect and ±100 for the full control effect
#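 First compound was added to culture medium, then infected red cells at 0.1% parasitemia and 2% hematocrit (final). After incubation at 37 C under 5% CO2, luciferase detection reagent was dispensed and light output recorded.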
# An asterisk follows results filed as active; ? = inconclusive; . = not tested or not shown; [ ] = remark or other dose. Rows were chosen to be rich in hits. Some 12% of all compounds tested hit in one or more screens of this group. Unless noted, calls follow the shape of the dose curve; as a rule, active = well fitted curve in the direction sought with a large enough effect; inconclusive = small, poorly fitted or top-dose-only effect, or another doubt; inactive = no such curve, though single readings can be large; an effect the other way counts as inactive or inconclusive. Potency is read from the fitted curve at half-maximal effect.
SMILES,AmpC detergent,Sm TGR inh,Pf growth 96h,SARS PLpro yeast,AmpC inh no detg,Pf growth 48h
COc1ccc(NC(=O)CSc2ccc3nnc(CCNC(=O)c4ccccc4)n3n2)cc1,?,3%,?,-1%,-3%,-14%
O=C(CCCCn1c(=O)c2ccccc2n(Cc2ccccc2)c1=O)NC1CCN(Cc2ccccc2)CC1,1%,0%,-10%,2%,77%,5.9µM*
CCCCCc1cc(=O)oc2c(C(CCN3CCN(c4ccccc4)CC3)c3ccc4c(c3)OCO4)c(OC)cc(OC)c12 (stereo not drawn),-3%,6%,5.2µM*,-2%,31%,7.4µM*
COc1ccc(C(=O)N/C(=C/c2ccco2)C(=O)N2CCCCCC2)cc1,-1%,45µM*,-52%,-13%,-3%,-16%
CCCc1cc(=O)oc2cc(C)cc(OCC(=O)Nc3ccc(CN4CCOCC4)cc3)c12,1%,-18%,8.3µM*,-2%,167%,?
CCc1ccc(OCC2c3cc(OC)c(OC)cc3CCN2C(=O)Cc2ccc(OC)c(OC)c2)cc1 (stereo not drawn),1%,1%,.,.,.,.
CC/C(=N\NC(=O)c1cc(C2CC2)[nH]n1)c1ccccc1,-12%,-9%,41%,-19%,-40%,68%
COc1cc(NS(=O)(=O)c2ccc(-c3cc(C)no3)cc2)cc(OC)c1,12%,12%,.,.,.,.
O=c1[nH]c(=S)c2ncn(-c3ccccc3)c2[nH]1,5%,?,?,0%,-12%,23%
O=C(NCc1ccco1)c1cnn2c(C(F)(F)F)cc(-c3ccccc3)nc12,-9%,?,-10%,0%,-14%,13µM*
COc1cccc(CNC(=O)c2cc3c(=O)n(Cc4cccnc4)ccc3nc2C)c1,27%,2%,.,.,.,.
COc1ccc(C[C@H]2CN3C(=NC[C@@H]3Cc3ccccc3)N2CCNC(=O)CCC2CCCCC2)cc1,0%,-10%,2.9µM*,0%,110%,3.7µM*
Cc1ccc(Cl)cc1N(C)C(=O)c1cc2ccc3cccnc3c2[nH]1,18%,8%,.,.,.,.
Cc1noc(N)c1C(=O)Nc1ccc(F)c(Cl)c1,3%,8%,81%,-3%,-30%,2.3µM*
O=C(COC(=O)c1ccc(O)cc1O)Nc1cc(-c2ccccc2)nn1-c1ccccc1,0%,-6%,4.7µM*,2%,-55%,12µM*
CC(=O)SC1CC(=O)N(c2c(C)cccc2C)C1=O (stereo not drawn),-4%,14µM*,13%,-1%,-20%,1.9µM*
CCc1cccc2sc(N(CCCN3CCOCC3)C(=O)CS(=O)(=O)c3ccccc3)nc12,-6%,4%,?,1%,216%,9.3µM*
CC1CCCCN1S(=O)(=O)c1ccc(NC(=O)c2ccco2)cc1 (stereo not drawn),-6%,-11%,13µM*,8%,-34%,.
Cc1ccc(OCCCCn2c(-c3ccc(Cl)cc3)nc3ccccc3c2=O)cc1,21%,1%,.,.,.,.
O=C(O)CSCC(=O)Nc1ccc(Cl)cc1C(F)(F)F,4%,.,19%,0%,-14%,3%
O=C(NC1CC1)c1ccc(Cl)c(S(=O)(=O)N2CCOCC2)c1,-4%,-4%,0%,2%,-18%,?
O=C(c1ccc(C(F)(F)F)cc1)C1CCCN(C(=O)CCc2ccncc2)C1 (stereo not drawn),2%,3%,?,-3%,124%,?
COc1cc(NC(=S)Nc2cccnc2)cc(OC)c1,5%,45µM*,9%,16%,-27%,?
CCc1ccc(NC(=O)c2nc(S(=O)(=O)Cc3ccccc3)ncc2Cl)cc1,-11%,6.3µM*,?,-44%,-28%,42%
CC[C@@H]1[C@H]2CCCC(=O)N3CC[C@@H](C[C@@H]1OC(=O)NCc1ccccc1)[C@@H]23,?,35µM*,?,-6%,34%,29%
SMILES,AmpC detergent,Sm TGR inh,Pf growth 96h,SARS PLpro yeast,AmpC inh no detg,Pf growth 48h
CN(c1ccc(C(=O)N2CCN(c3ccccc3F)CC2)cc1)S(=O)(=O)c1ccccc1,-13%,0%,-3%,-3%,57%,34%
COc1ccc(N(CC(=O)N2CCN(c3cccc(C)c3C)CC2)S(=O)(=O)c2c(C)noc2C)cc1,2%,-2%,13µM*,-4%,67%,8.3µM*
C/C(CC(=O)Nc1ccc(N(C)C)cc1)=N\NC(=O)c1ccccn1,-12%,?,235%,-10%,-4%,72%
COc1ccc(-c2ccc3c(c2)c(C#Cc2ccsc2)c(-c2cc(OC)cc(OC)c2)n3C)cc1,.,.,.,6%,-18%,.
O=C(COc1coc(CN2CCN(c3ccccc3)CC2)cc1=O)Nc1cccc(F)c1,2%,-2%,?,-5%,-11%,5%
CN(C)CCCN(C(=O)CCc1ccccc1)c1nc2ccc(Cl)cc2s1,0%,-7%,10µM*,-50%,226%,?
CCOC(=O)c1cnc(SCC(=O)N2CCOCC2)nc1N,-2%,-13%,?,1%,126%,-20%
CC(C)(C)OC(=O)N1CCC[C@H]1c1nnc(SC/C=C/c2ccccc2)o1,?,?,?,-1%,117%,10µM*
CC(=O)Nc1ccc(NC(=O)Nc2ccc3c(c2)N(C)C(=O)CS3)cc1,2%,-14%,-20%,0%,-48%,?
O=C1OCCN1C(=O)[C@H]1[C@H](c2ccc(Cl)cc2)C(c2ccccc2)=NN1c1ccccc1,.,.,.,-4%,5%,.
Cc1ccc(NC(=O)Cn2c(SCc3ccc(F)cc3)nc3cccnc32)cc1F,-2%,-5%,.,.,.,.
Cc1c(C)c2c(c(C)c1OC(=O)CCC(=O)O)CC[C@@](C)(CCC[C@H](C)CCC[C@H](C)CCCC(C)C)O2,.,.,12µM*,.,.,?
CN(C(=O)c1ccncc1)C1CCCCC1,-6%,0%,-9%,-3%,-1%,-15%
O=C(NC(=S)NCc1cccnc1)c1ccccc1,1%,-9%,5%,6%,-18%,27%
COCCn1c(Cc2ccccc2)nnc1SC(C)C(=O)NC1CC1 (stereo not drawn),-8%,-15%,?,-4%,-17%,?
CCCCn1c(=O)[nH]c(=O)c2c1nc(-c1ccc(-c3ccccc3Br)o1)n2CC,1%,13µM*,?,-19%,-22%,-5%
